Only some compounds are listed: those with a hit (about 8% of all), similar ones and a draw of the others.
SW480 rerep: induces DNA re-replication in SW480 colon adenocarcinoma cells | SW480 DNA re-replication, Hoechst DNA content imaging, 48 h | Potency, µM (doses to about 46.1 µM), actives largely listed as activators | 1.8% of 340,000 active; note: nearly all actives have a fitted effect of over 55% in size
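Cells (250 per well) received 23 nL compound or DMSO by pin tool and were kept 48 hr at 37 C, 5% CO2. Nuclei were then stained with Hoechst for 40 min and scanned for DNA content.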
KB-V1 cytotox: kills drug-selected multidrug resistant KB-V1 cells; KB-V1 MDR cells viability, CellTiter-Glo, 72 h; Potency, µM (highest dose often 46.1 µM), hits mostly cytotoxic; 3.4% of 400,000 active; AID 1347076; note: nearly all actives have a fitted effect of over 60% in size
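Compound-treated KB-V1 multidrug-resistant cells, 72 h, 37 degrees C; viability by CellTiter-Glo. Fitted qHTS curves give the values.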
HT1080 IDH1KD tx: HT-1080 IDH1 knockdown cell toxicity (counter line); HT-1080 IDH1 knockdown viability, ATP luminescence, 48 h; Potency, µM (series often up to 46.1 µM), actives largely listed as cytotoxic; 2% of 360,000 active
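In this qHTS, HT-1080 cells depleted of IDH1 are exposed for 48 h at 37 °C to compound titrations. Toxicity is scored from CellTiter-Glo luminescence, with DMSO as full viability and medium alone as none.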
MCF10A rereplic: DNA re-replication induction in MCF 10a cells. MCF 10A DNA re-replication, Hoechst nuclear intensity, 48 h. Potency, µM (highest dose often 46.1 µM), most hits filed as activators. 2.9% of 350,000 active. AID 624296; note: nearly all actives have a fitted effect of over 50% in size
KB-3-1 cytotox: KB-3-1 parental cell cytotoxicity | KB-3-1 viability, CellTiter-Glo ATP luminescence, 72 h | Potency, µM (doses to about 46.1 µM), hits mostly cytotoxic | 1.4% of 400,000 active; note: nearly all actives have a fitted effect of over 60% in size
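72 h, 37 °C compound treatment of KB-3-1 parental cells; CellTiter-Glo added, 10 min, luminescence read. Data corrected against DMSO-only plates and normalized before curve fitting.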
HT1080-NT tox: kills 2HG-producing HT-1080-NT fibrosarcoma cells | AID 686970 | 1.6% of 360,000 active | HT-1080-NT fibrosarcoma viability, CellTiter-Glo ATP luminescence, 48 h | Potency, µM (series often up to 46.1 µM), most hits filed as cytotoxic;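 note: NT is the 2HG producing partner of a matched IDH1 knockdown line; nearly all actives have a fitted effect of over 55% in size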
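Read-out is CellTiter-Glo luminescence after 10 minutes at room temperature, following 48 hours' compound treatment of HT-1080-NT cells (750 cells/well, RPMI, 5% FBS, 37 degrees C).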
Hits are given with their value; - = inactive; ? = inconclusive; . = no result given; [ ] = dose if it differs, or a comment. Calls come from the whole dose curve; as a rule, active = well fitted curve in the direction sought with a large enough effect; inconclusive = small, poorly fitted or top-dose-only effect, or another doubt; inactive = no such curve, though single readings can be large; an effect the other way counts as inactive or inconclusive.

SMILES	SW480 rerep	KB-V1 cytotox	HT1080 IDH1KD tx	MCF10A rereplic	KB-3-1 cytotox	HT1080-NT tox
COc1ccc(NC(=O)CCCN2C(=O)CCn3nc(-c4cn(C)c5ccccc45)cc32)cc1	.	-	.	.	-	.
COc1cccc(N/C(SCc2ccccc2C)=C(/C#N)C(=O)NCc2cccs2)c1	-	5.2µM	-	-	-	-
O=C(/C=C/c1ccccc1Cl)NCCc1ccccc1	-	16.4µM	-	-	-	-
O=C(Cn1c(=O)c2sccc2n(Cc2ccc([N+](=O)[O-])cc2)c1=O)NCCc1ccccc1	-	-	-	-	-	-
COc1ccc(Sc2ccccc2CN(C)C)cc1OC	-	-	-	-	-	-
O=C(Nc1ccncc1)c1sc2ccccc2c1Cl	-	8.2µM	-	-	-	-
C=CCn1c(-c2ccc(Cl)cc2)c[nH]c1=S	?	23µM	-	-	21µM	-
C=CCn1c(=N)c(S(=O)(=O)c2ccc(C)c(C)c2)cc2c(=O)n3ccccc3nc21	?	-	-	23.1µM	-	-
O=C1CCCC2=C1C1(CCCC1)N=C(Nc1nc3ccccc3n1Cc1ccccc1)N2	.	-	.	.	-	.
COc1ccccc1NC(=S)NCC1CCCCC1	9.2µM	-	-	?	-	-
COc1ccc(Br)cc1/C=N/NC(=O)c1cc(OC)c(OC)c(OC)c1	?	-	16µM	?	-	?
CC(=O)c1nn(-c2cccc(Br)c2)cc1C(=O)c1ccccc1	-	-	?	?	-	?
CCCc1cc2c(=O)c(-c3ccc4c(c3)OCCO4)coc2cc1OS(C)(=O)=O	-	10µM	-	?	?	-
Cc1cc(C)n(-c2nnc3n2N=C(c2ccccc2)CS3)n1	-	-	-	-	-	-
COc1cc(OC)cc(N2C(=O)N(Cc3ccc(C(C)(C)C)cc3)c3ccccc3S2(=O)=O)c1	.	-	.	.	-	.
Cc1ccc(C)c(NC(=O)C2CCN(c3nn4c(=O)cc(C)nc4s3)CC2)c1	.	-	.	.	-	.
Oc1ccc(Br)cc1/C=N/Nc1nc(N2CCCCC2)nc(N2CCOCC2)n1	21µM	-	-	-	?	-
Cc1cccn2c(=O)c(/C=C(\C#N)C(=O)NC3CCS(=O)(=O)C3)c(Oc3ccccc3Cl)nc12 (stereo not drawn)	-	-	?	-	-	?
O/N=C(/C[n+]1cccc(Br)c1)c1ccc2ccccc2c1	.	-	.	.	-	.
COc1ccc(-c2c(C#N)c(N)nc3c2CCCCCC3)cc1OC	-	-	-	-	-	-
COC(=O)c1cccc(S(=O)(=O)N2CCC(n3nnc4cc(F)ccc43)CC2)c1	-	16µM	-	-	-	-
Cc1cc(-c2ccccc2)n(-c2cc(N/N=C/c3ccccc3O)ncn2)n1	?	0.82µM	1µM	2.1µM	?	?
Cc1cccc(OCCCc2c(C)n[nH]c2C)c1	-	18µM	-	?	?	-
Cc1ccc(-c2nc3cccnc3s2)cc1NS(=O)(=O)c1cccs1	-	-	-	16µM	-	-
COc1ccc(NC(c2ccc(F)cc2)c2nnc(-c3ccccc3Cl)o2)cc1Cl (stereo not drawn)	.	-	.	.	-	.
SMILES	SW480 rerep	KB-V1 cytotox	HT1080 IDH1KD tx	MCF10A rereplic	KB-3-1 cytotox	HT1080-NT tox
Cc1ccc(S(=O)(=O)n2cc(-c3ccccc3)c3ccccc32)cc1	3.66µM	1.3µM	?	-	2.31µM	?
Cc1ccc(-n2ncc3c(=O)n(CC(=O)N4CCN(c5ccccc5)CC4)cnc32)cc1	-	?	-	-	-	-
CCN(c1ccccc1)S(=O)(=O)c1ccc(NC(=O)c2nc(SC)ncc2Cl)cc1	.	?	.	.	-	.
CCCc1cc2c(=O)c(-c3nc4ccccc4s3)c(COCC(=O)O)oc2cc1O	?	-	-	23.1µM	-	-
CC1Cn2c(C(=O)NCCc3ccc(Cl)cc3)cc3cccc(c32)S1 (stereo not drawn)	.	-	.	.	-	.
Cc1cccc(N2CCN(C(=O)c3cc4ccc5cccnc5c4[nH]3)CC2C)c1 (stereo not drawn)	.	-	.	.	-	.
CCc1ccc2c(c1)[C@H]1OCC[C@H]1[C@@H](c1cccs1)N2	5.2µM	?	3.7µM	5.8µM	13µM	4.1µM
CN(CC(=O)Nc1ccc(Cl)cc1F)S(=O)(=O)c1ccc2c(c1)n(C)c(=O)c(=O)n2C	.	-	.	.	-	.
Cc1ccc(S(=O)(=O)c2cn(C)c3cc(N4CCCC4)c(F)cc3c2=O)c(C)c1	.	-	.	.	-	.
Cc1ccc(-c2nnc(N3CCC(C)CC3)c3ccccc23)cc1	?	?	-	?	-	-
CC(NC(=O)/C(C#N)=C/c1ccc([N+](=O)[O-])o1)c1ccccc1 (stereo not drawn)	3.7µM	-	6.5µM	3.7µM	?	-
Cc1c(C(=O)NCc2cccc([N+](=O)[O-])c2)sc(=O)n1Cc1cccc(F)c1	.	?	-	.	-	-
Cc1ccc(NC(=O)Cn2cccc2C2=NC(c3ccccc3)CO2)cc1C (stereo not drawn)	?	15µM	-	?	?	-
CC1CCN(CC(=O)Nc2ccccc2Sc2ccccc2)CC1	?	-	-	14.6µM	-	-
CN1CCN(c2ccc(NC(=O)c3ccc([N+](=O)[O-])o3)cc2Cl)CC1	1.5µM	?	12µM	1.5µM	?	5.8µM
O=C(NCCc1ccc(F)cc1)c1coc(=O)c(Br)c1	-	-	?	4.1µM	?	?
Cc1ccccc1OCC(=O)N/N=C/c1ccc2c(c1)OCCO2	?	?	-	12µM	-	-
CN1c2ccc(Cl)cc2-c2nc(SCC(=O)NCc3ccccc3)ncc2S1(=O)=O	.	-	.	.	-	.
CSc1cc2c(s1)c1cnn(Cc3cccc(N)c3)c(=O)c1n2C	.	-	.	.	-	.
CCN1C(=O)/C(=C/c2ccc(C)o2)N(C)C1=S	18.4µM	?	-	?	-	-
Cc1cc(NC(=O)CSc2nnc3c(C)cc4c(C)ccc(C)c4n23)no1	20.6µM	3.26µM	6.31µM	20.6µM	-	6.31µM
O=C(Nc1ccc(N2CCOCC2)c(Cl)c1)c1ccc([N+](=O)[O-])o1	-	-	4.6µM	?	-	6.5µM
COc1ccc(C)cc1Nc1cc(C)nc2nc(C)nn12	?	?	-	-	8.2µM	-
CCN1CCCC1CNC(=O)C1CCN(Cc2nc(-c3cccc(Br)c3)oc2C)CC1 (stereo not drawn)	?	-	?	?	?	21µM
Cc1cccc(N2C(=O)c3cccc4c(N)ccc(c34)C2=O)c1	8.2µM	-	-	?	-	-
Cc1ccc(C)c(CN2C(=O)c3ccccc3S(=O)c3ccc(C(=O)NCc4ccco4)cc32)c1 (stereo not drawn)	.	?	.	.	-	.
Nc1c(Cl)cc(C2=NCCn3nc4ccccc4c32)cc1Cl	-	20.6µM	-	-	6.51µM	-

Compound activity as filed in PubChem BioAssay.
